From ChEMBL document CHEMBL1961873, “Compounds: GSK PKIS; Assays: Nanosyn kinase panel” (2012)

What was measured:
[1] = biological target: Leukocyte tyrosine kinase receptor (Homo sapiens) (UniProt P29376); conditions: at 1 µM;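 further: each value is the mean inhibition of LTK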
[2] = biological target: Tyrosine-protein kinase Lyn (Homo sapiens) (UniProt P07948); conditions: at 0.1 µM
[3] = biological target: Tyrosine-protein kinase Lyn (Homo sapiens) (UniProt P07948); conditions: at 1 µM
[4] = biological target: Tyrosine-protein kinase Lyn (Homo sapiens) (UniProt P07948); conditions: at 0.1 µM; remark: listed apart in the source
[5] = biological target: Tyrosine-protein kinase Lyn (Homo sapiens) (UniProt P07948); conditions: at 1 µM; remark: listed apart in the source
[6] = biological target: T1, Tyrosine-protein kinase Mer (Homo sapiens) (UniProt Q12866); conditions: at 0.1 µM
T1 sequence (whole entry): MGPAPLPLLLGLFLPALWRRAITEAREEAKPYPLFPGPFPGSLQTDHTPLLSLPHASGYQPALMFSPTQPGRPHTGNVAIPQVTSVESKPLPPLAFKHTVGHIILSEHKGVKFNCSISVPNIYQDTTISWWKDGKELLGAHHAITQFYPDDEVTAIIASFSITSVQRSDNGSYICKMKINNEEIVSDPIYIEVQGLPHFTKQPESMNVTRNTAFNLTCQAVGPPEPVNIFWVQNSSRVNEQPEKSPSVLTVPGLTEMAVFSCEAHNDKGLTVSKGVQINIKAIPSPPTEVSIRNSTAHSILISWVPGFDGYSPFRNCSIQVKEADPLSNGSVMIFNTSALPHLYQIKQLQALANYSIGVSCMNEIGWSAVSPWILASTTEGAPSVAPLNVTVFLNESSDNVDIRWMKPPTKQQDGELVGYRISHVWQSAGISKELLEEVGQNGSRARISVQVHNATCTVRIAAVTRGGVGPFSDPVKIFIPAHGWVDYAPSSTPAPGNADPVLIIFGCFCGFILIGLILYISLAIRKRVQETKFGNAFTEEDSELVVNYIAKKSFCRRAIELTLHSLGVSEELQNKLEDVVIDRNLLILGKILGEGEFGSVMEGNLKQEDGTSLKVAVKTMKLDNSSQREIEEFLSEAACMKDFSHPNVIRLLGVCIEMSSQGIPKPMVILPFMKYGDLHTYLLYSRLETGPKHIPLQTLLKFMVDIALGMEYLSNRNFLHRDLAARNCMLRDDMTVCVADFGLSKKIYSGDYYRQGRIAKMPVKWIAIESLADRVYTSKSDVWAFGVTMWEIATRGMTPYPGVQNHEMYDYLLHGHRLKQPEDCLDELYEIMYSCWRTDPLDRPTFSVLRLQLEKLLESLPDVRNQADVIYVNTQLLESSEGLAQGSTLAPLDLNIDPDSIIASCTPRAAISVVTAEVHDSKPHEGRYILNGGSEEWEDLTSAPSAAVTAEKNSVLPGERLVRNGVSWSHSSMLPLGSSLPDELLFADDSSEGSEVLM

[7] = biological target: T1, Tyrosine-protein kinase Mer (Homo sapiens); conditions: at 1 µM
[8] = biological target: Hepatocyte growth factor receptor (Homo sapiens) (UniProt P08581); conditions: at 0.1 µM
[9] = biological target: Hepatocyte growth factor receptor (Homo sapiens) (UniProt P08581); conditions: at 1 µM
[10] = biological target: T2, Muscle, skeletal receptor tyrosine-protein kinase (Homo sapiens) (UniProt O15146); conditions: at 0.1 µM
T2 sequence (whole entry): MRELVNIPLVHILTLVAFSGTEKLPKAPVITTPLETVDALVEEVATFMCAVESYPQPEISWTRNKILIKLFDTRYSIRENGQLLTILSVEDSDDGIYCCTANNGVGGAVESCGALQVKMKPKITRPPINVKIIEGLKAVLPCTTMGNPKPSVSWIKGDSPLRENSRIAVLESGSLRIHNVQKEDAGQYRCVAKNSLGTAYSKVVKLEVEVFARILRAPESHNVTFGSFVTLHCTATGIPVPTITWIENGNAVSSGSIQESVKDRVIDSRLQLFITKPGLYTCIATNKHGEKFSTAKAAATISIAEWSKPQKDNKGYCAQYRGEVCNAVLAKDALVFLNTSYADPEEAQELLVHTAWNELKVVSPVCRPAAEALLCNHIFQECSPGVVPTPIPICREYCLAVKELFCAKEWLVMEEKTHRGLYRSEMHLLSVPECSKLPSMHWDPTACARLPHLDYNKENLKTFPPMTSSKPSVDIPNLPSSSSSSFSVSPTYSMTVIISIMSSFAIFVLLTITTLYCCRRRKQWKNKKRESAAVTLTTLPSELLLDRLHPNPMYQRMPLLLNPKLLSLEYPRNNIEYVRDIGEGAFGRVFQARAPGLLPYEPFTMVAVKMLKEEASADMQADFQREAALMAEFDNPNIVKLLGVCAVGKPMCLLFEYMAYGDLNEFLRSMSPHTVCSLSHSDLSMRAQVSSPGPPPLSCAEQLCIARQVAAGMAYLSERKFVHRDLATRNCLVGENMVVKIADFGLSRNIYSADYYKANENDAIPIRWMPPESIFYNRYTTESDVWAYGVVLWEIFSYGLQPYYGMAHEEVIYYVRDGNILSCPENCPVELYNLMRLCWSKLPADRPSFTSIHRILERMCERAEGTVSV

[11] = biological target: T2, Muscle, skeletal receptor tyrosine-protein kinase (Homo sapiens); conditions: at 1 µM
[12] = biological target: Platelet-derived growth factor receptor alpha (Homo sapiens) (UniProt P16234); conditions: at 0.1 µM
Sequence of Platelet-derived growth factor receptor alpha (Homo sapiens) (P16234 whole entry): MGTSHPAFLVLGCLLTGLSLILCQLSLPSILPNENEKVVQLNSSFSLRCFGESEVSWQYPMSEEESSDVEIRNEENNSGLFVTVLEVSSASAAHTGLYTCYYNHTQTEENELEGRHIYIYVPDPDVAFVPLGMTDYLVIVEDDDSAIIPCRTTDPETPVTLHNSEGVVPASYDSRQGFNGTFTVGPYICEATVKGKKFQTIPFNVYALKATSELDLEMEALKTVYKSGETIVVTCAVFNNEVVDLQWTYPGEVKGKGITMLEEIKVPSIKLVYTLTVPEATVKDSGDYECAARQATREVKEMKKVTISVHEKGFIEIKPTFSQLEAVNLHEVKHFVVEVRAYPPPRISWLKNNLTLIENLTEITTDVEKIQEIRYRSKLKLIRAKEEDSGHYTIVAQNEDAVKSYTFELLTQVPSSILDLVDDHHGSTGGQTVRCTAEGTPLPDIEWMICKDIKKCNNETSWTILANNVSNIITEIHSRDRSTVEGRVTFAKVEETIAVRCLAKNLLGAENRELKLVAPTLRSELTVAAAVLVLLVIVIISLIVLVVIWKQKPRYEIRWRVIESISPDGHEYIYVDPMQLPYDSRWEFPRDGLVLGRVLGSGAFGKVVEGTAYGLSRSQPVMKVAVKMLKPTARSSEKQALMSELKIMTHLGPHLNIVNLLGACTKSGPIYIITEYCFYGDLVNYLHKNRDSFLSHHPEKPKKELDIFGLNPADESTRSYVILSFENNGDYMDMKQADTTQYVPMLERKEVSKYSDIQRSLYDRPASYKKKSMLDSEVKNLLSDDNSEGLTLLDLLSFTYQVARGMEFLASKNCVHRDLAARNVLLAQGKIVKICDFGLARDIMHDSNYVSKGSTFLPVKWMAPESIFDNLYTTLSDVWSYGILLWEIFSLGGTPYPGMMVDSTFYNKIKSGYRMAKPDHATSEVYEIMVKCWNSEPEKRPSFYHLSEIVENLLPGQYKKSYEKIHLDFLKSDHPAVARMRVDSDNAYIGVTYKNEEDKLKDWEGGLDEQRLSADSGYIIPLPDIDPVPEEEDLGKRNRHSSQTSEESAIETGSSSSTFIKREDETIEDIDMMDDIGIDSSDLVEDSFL

[13] = biological target: Platelet-derived growth factor receptor alpha (Homo sapiens) (UniProt P16234); conditions: at 1 µM
[14] = system: Platelet-derived growth factor receptor alpha (Homo sapiens), P16234 [D842V]; conditions: at 0.1 µM
[15] = system: Platelet-derived growth factor receptor alpha (Homo sapiens), P16234 [D842V]; conditions: at 1 µM
[16] = system: Platelet-derived growth factor receptor alpha (Homo sapiens), P16234 [T674I]; conditions: at 0.1 µM
[17] = system: Platelet-derived growth factor receptor alpha (Homo sapiens), P16234 [T674I]; conditions: at 1 µM
[18] = system: Platelet-derived growth factor receptor alpha (Homo sapiens), P16234 [V561D]; conditions: at 0.1 µM
Sequence of Platelet-derived growth factor receptor alpha (Homo sapiens), P16234 [V561D] (P16234 whole entry V561D): as the sequence (P16234 whole entry) above, with V561D counted along it

[19] = system: Platelet-derived growth factor receptor alpha (Homo sapiens), P16234 [V561D]; conditions: at 1 µM
[20] = biological target: Platelet-derived growth factor receptor beta (Homo sapiens) (UniProt P09619); conditions: at 0.1 µM;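 further: reported value is the mean percent inhibition of the kinase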
Sequence of Platelet-derived growth factor receptor beta (Homo sapiens) (P09619 whole entry): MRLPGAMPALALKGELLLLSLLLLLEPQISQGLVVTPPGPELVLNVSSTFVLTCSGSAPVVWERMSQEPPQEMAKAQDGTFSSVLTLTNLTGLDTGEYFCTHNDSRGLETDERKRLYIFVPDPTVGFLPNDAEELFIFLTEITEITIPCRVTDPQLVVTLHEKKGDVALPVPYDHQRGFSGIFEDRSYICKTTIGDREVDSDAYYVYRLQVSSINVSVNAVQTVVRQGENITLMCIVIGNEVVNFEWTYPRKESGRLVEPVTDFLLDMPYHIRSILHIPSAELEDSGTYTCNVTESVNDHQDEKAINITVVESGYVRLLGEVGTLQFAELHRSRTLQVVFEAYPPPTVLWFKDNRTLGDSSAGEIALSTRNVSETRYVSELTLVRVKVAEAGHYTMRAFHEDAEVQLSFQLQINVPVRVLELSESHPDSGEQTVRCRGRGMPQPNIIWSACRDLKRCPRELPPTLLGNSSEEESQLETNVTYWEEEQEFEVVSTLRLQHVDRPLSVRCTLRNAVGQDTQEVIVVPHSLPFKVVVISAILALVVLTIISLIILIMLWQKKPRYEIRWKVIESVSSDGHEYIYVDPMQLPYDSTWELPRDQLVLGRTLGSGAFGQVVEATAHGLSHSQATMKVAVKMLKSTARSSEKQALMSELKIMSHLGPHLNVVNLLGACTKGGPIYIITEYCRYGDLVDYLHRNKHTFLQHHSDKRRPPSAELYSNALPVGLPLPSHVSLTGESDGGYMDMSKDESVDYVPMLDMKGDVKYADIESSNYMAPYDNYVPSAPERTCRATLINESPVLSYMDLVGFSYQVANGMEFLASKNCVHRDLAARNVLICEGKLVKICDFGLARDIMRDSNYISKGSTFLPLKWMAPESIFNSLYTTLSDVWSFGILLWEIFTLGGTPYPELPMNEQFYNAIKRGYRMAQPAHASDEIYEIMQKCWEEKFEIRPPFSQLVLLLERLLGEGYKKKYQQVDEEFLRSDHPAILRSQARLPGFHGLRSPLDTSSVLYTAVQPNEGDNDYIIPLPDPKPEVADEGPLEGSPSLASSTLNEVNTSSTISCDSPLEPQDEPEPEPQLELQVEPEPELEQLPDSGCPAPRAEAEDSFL

Sequence of Leukocyte tyrosine kinase receptor (Homo sapiens) (P29376 whole entry): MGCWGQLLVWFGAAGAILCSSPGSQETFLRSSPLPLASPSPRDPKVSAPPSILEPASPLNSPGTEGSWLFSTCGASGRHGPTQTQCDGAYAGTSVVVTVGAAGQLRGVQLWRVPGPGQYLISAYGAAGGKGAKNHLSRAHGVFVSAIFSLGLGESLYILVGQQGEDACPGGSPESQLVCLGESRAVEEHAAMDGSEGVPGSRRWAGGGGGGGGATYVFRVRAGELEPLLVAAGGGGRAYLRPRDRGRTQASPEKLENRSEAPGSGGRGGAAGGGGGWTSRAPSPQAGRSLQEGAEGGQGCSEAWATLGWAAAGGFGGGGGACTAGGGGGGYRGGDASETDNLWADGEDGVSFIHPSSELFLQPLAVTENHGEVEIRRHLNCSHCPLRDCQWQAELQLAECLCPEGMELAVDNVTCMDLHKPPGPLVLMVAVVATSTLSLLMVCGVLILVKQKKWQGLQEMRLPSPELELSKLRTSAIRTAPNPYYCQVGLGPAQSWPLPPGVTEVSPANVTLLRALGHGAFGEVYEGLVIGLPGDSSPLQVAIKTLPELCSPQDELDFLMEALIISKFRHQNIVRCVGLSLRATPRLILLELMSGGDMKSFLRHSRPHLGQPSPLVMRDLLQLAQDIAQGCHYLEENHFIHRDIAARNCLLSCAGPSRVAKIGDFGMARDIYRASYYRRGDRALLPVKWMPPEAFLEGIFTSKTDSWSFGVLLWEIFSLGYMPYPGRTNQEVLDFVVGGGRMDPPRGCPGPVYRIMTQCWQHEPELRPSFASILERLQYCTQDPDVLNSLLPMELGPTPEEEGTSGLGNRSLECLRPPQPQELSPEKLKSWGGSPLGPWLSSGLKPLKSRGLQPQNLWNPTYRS
Sequence of Tyrosine-protein kinase Lyn (Homo sapiens) (P07948 2-512 limits assumed): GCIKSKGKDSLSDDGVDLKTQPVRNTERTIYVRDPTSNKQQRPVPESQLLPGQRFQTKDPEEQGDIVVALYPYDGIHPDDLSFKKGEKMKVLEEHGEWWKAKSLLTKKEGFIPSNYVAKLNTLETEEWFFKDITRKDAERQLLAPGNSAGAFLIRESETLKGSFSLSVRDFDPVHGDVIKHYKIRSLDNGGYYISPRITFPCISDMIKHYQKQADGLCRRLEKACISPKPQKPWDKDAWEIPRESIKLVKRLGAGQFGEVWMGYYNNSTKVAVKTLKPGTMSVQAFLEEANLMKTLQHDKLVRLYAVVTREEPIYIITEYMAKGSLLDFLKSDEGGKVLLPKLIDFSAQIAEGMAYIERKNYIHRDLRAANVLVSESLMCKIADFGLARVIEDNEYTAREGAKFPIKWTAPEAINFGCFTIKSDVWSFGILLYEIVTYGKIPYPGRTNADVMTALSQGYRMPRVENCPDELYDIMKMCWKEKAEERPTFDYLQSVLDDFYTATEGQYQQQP

| SMILES | inhibition [1] | inhibition [2] | inhibition [3] | inhibition [4] | inhibition [5] | inhibition [6] | inhibition [7] | inhibition [8] | inhibition [9] | inhibition [10] | inhibition [11] | inhibition [12] | inhibition [13] | inhibition [14] | inhibition [15] | inhibition [16] | inhibition [17] | inhibition [18] | inhibition [19] | inhibition [20] |
| --- | --- | --- | --- | --- | --- | --- | --- | --- | --- | --- | --- | --- | --- | --- | --- | --- | --- | --- | --- | --- |
| CCN1CCC(CC(=O)Nc2n[nH]c3nnc(-c4cccc(F)c4F)cc23)CC1 | 1.45% | 3.32% | 3.55% | 2.16% | 2.2% | -1.66% | -0.36% | 4.54% | 9.2% | 1.85% | -2.42% | 5.32% | 10.4% | 4.75% | 2.84% | 3.48% | 4.83% | 2.85% | 3.83% | -0.56% |
| O=C(Nc1n[nH]c2cc(-c3ccc(F)cc3)ccc12)C1CC1 | 2.75% | 6.61% | 5.51% | 3.7% | 3.43% | 2.14% | 2.68% | 1.03% | 0.71% | 2.93% | 4.55% | 4.52% | 14.6% | 4.21% | 12.9% | 3.24% | 8.33% | 4.41% | 13.2% | 2.29% |
| N#Cc1c(NC(=O)CN2CCOCC2)sc2c1CCCC2 | 4.38% | 4.72% | 7.89% | 2.92% | 5.26% | 1.87% | 4.98% | 7.91% | 13% | 2.41% | 5.38% | 6.84% | 10.4% | 3.81% | 4.78% | 6.89% | 9.82% | 4.95% | 3.92% | 2.42% |
| COc1cc(Nc2nccc(Nc3ccc4c(C)n[nH]c4c3)n2)cc(OC)c1OC | 33.3% | 49.6% | 87.4% | 44.5% | 85.6% | 3.5% | 14.4% | 1.57% | 12.3% | 21.3% | 72.5% | 76% | 91.6% | 50% | 90.2% | 11.4% | 59% | 71.4% | 96.5% | 74.4% |
| Cc1ccc2c(-c3ccnc(Nc4ccccc4)n3)c(-c3ccc(F)cc3)nn2n1 | 2.78% | 10.8% | 50.1% | 8.55% | 44.4% | 3.07% | 23.9% | 1.64% | 8.18% | 3.5% | 4.61% | 14.8% | 47.9% | 8.2% | 46.6% | 4.09% | 4.32% | 11.6% | 59.1% | 22.5% |
| CNC(=O)c1cc(-c2ccc(F)cc2)cc(-c2ccc(S(=O)(=O)N3CCCC3)cc2)c1N | 3.29% | 2.72% | 2.56% | 1.59% | 1.39% | 0.74% | 2.3% | 3.93% | 5.04% | 2.8% | 0.83% | 3.69% | 7.98% | 2.05% | 1.76% | 2.94% | 2.93% | 3.32% | 2.29% | 3.45% |
| CCn1c(-c2nonc2N)nc2c(C#CC(C)(C)O)nc(OC[C@H](N)c3ccccc3)cc21 | 17.1% | 4.19% | 4.52% | 2.36% | 4.2% | 5.78% | 3.59% | 6.32% | 1.76% | 0.54% | 5.52% | 4.66% | 43.8% | 12.2% | 61.6% | 9.88% | 47% | 4.88% | 42.3% | 13% |
| CCN(CC)S(=O)(=O)c1ccc(OC)c(Nc2ncc(-c3ccccc3)o2)c1 | -0.4% | 4.63% | 34.8% | 4.28% | 28.9% | 0.62% | 2.09% | 3.7% | 4.3% | -2.42% | 6.08% | 12.7% | 50.7% | 5.3% | 23.2% | 8.47% | 8.95% | 10.1% | 39.2% | 19.2% |
| CC(=O)Nc1cccc(C#Cc2cncnc2Nc2ccc(OCc3cccc(F)c3)c(Cl)c2)c1 | 0.9% | 1.26% | 1.6% | 1.1% | 0.14% | 1.62% | 2.65% | 4.11% | 1.83% | 2.39% | 6.82% | 8.71% | 15.1% | 1.39% | 1.82% | 5.24% | 1.24% | -4.05% | 4.74% | 3.29% |
| CN1CCC(n2cnc(-c3ccc(F)cc3)c2-c2ccnc(Nc3ccccc3)n2)CC1 | 1.97% | 4.88% | 23.3% | 2.82% | 13.9% | 0.46% | 6.83% | -0.26% | 9.59% | 1.28% | 2.15% | 8.81% | 22.1% | 4.56% | 18.6% | 5.9% | 5.98% | 5.65% | 15.5% | 7.67% |
| O=C(O[C@H]1CN[C@H](C#Cc2cc3ncnc(Nc4ccc(Cc5ccccc5)cc4)c3s2)C1)N1CCOCC1 | 0.57% | 0.85% | 4.14% | 0.33% | 3.75% | -0.63% | 2.01% | -1.3% | 4.56% | -0.21% | -2.65% | -1.51% | 7.66% | -1% | 2.55% | 1.75% | 3.96% | -0.15% | 1.53% | 2.34% |
| Clc1ccc(-c2nn3ncccc3c2-c2ccnc(Nc3ccccc3)n2)cc1 | 3.81% | 7.57% | 40.7% | 4.2% | 35.4% | 0.11% | 6.33% | 4.95% | 4.06% | 1.49% | 1.46% | 6.5% | 31.3% | 6.95% | 18.8% | 3.65% | 8.75% | 12.4% | 42% | 6.84% |
| CC1=C(C(=O)Nc2cc(Cl)c3[nH]ncc3c2)C(c2ccc(C(F)(F)F)cc2)CC(=O)N1 (stereo not given) | 3.88% | 5.29% | 10.9% | 3.46% | 9.12% | 1.72% | 0.92% | 0.14% | 4.94% | 50.2% | 9.6% | 4.87% | 8.87% | 2.44% | 4.3% | 5.17% | 7.54% | 4.08% | 4.27% | 0.58% |
